Laboratory results as given in the supplement of paper PMC8728848.
This is one part of a sample in which the strongest signals are shown more often than they occur.

What follows are substances tested on Fuc(a1-4)GlcNAc (assay: glycan array binding signal (z-score within array); higher = stronger binding). Conditions: glycan notation: IUPAC condensed, linker removed.
Procedure, shortened: (§1)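 The binding signal is a Z-score computed within each array and averaged over linkers. Arrays of the same protein sequence at different concentrations or buffers were also averaged together. Data originate from 3228 arrays in the Consortium for Functional Glycomics database, kept only where the protein sequence was available.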

| Substance | glycan array binding signal (z-score) |
| --- | --- |
| BambL (Burhholderia ambifaria), Q0B4G1 | 6.86 |
| AgI/IIC123-GFP (Streptococcus mutans) | 6.16 |
| AgI/II Vhelical-GFP (Streptococcus mutans) | 19.1 |

The substances below were run on Fuc(b1-3)GlcNAc in the same assay as above. Conditions: glycan notation: IUPAC condensed, linker removed.
Procedure, shortened: as §1

| Substance | glycan array binding signal (z-score) |
| --- | --- |
| Wza (Escherichia coli), P0A930 | 1.51 |
| BambL (Burhholderia ambifaria), Q0B4G1 | 4.1 |
| Actinohivin (Actinomycete K97) | -0.17 |
| LcI (Legionella pneumophila) | 0.056 |
| AgI/II Vhelical-GFP (Streptococcus mutans) | -0.193 |

Each substance was assayed on Gal(a1-3)Gal(b1-3)GlcNAc(b1-2)Man in the same assay as above. Conditions: glycan notation: IUPAC condensed, linker removed.
Procedure, shortened: as §1

| Substance | glycan array binding signal (z-score) |
| --- | --- |
| Actinohivin (Actinomycete K97) | 0.041 |
| Epa22 | -0.377 |
| AgI/II Vhelical-GFP (Streptococcus mutans) | -0.049 |
